Measured values reported in PubChem BioAssay AID434985 (The Scripps Research Institute Molecular Screening Center, 2010).
Some of the results follow. The source made the active and inactive calls.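 The calls were made as follows: active = mean percent activation over triplicates above a cutoff set from solvent-only control plates; inactive = the rest.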

Target: Oxytocin receptor (Homo sapiens) (UniProt P30559)
Experiment: human OXTR potentiators, confirmation, fluorescence, CHO-OTR cells, triplicate (AID 434985);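 also: compounds tested in the presence of an EC15 dose of oxytocin; 0% = EC15 oxytocin with DMSO and 100% = EC100 oxytocin with DMSO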
Settings: Fluo-8 calcium fluorescence, potentiation, at 3 µM, hits give high values, scaled from low-dose to maximal oxytocin

Chain of Oxytocin receptor (Homo sapiens) (P30559 whole entry, looked up): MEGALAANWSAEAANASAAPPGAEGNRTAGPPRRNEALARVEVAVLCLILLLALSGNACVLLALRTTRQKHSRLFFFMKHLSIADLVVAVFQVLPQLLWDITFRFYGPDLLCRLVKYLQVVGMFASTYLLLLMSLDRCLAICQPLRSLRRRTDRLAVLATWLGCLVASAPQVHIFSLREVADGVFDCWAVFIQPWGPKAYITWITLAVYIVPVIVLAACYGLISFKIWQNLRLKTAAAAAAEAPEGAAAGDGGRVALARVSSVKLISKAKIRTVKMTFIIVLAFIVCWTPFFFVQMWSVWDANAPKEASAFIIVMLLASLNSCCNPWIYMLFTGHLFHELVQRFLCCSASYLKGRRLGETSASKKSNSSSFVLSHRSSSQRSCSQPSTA

Compound | activation
Cc1ccc(OCC(O)CN2CCN(CC(O)COc3ccc(C)cc3Cl)CC2)c(Cl)c1 (configuration not stated) | -3.49% (inactive)
Cc1cc(C)cc(NC(=O)CSc2ccccc2)c1 | -0.71% (inactive)
CCCCn1c(N)c(N2CCOCC2)c(=O)n(CC(=O)NCCc2ccccc2)c1=O | -3.12% (inactive)
CNc1nnc(-c2ccco2)s1 | -4.03% (inactive)
COCCn1c(CN(Cc2ccccc2)Cc2ccccc2)nc2c1c(=O)n(C)c(=O)n2C | -1.46% (inactive)
COc1cc2c(cc1OC)C(c1ccc(C)o1)CC(=O)N2 (configuration not stated) | -4.74% (inactive)
CCCCNc1c(-c2ccc(OC)c(Sc3ccc(OC)cc3)c2)nc2ccc(Cl)cn12 | -4.15% (inactive)
